Laboratory results published in ChEMBL document CHEMBL4296182, “CO-ADD screening of NIH NCI Diversity Set V”.

What follows are compounds tested on Escherichia coli (assay: Antibacterial activity against Escherichia coli ATCC 25922 (CO-ADD:GN_001); MIC in CAMBH media using NBS plates, by Resazurin F(560/590)). Conditions: Concentration 20 uM, ASSAY_TEST Inhibition of Bacterial Growth, detection method Resazurin, Fluorescence (ex560/em590), MEDIA CAMHB, plate type 384well, CORNING #3640, time 18 hr.
Format: functional
COc1ccc(C(=S)N2CCN(c3ccccc3C)CC2)cc1 was tested, and the Inhibition was 15.7%. Compound N#CC1=CC2CN(Cc3ccccc3)C1C1C(=O)N(c3ccccc3)C(=O)C21 (centres undefined) has an Inhibition of -13.61%. Work on CC1CC=C(O)C12OCC(C)(C)CO2 (centres undefined) yielded an Inhibition of 5.59%. COc1ccc([N+](=O)[O-])cc1NC(=O)N(C)Cc1ccco1 was tested, and the Inhibition was 6.67%. CCCN=C(S)Nc1ccccc1 showed an Inhibition of -3.75%. OC(COc1ccc(Cl)cc1)CN1CCN(c2cccc(Cl)c2)CC1 (centres undefined) showed an Inhibition of 10.45%. With COc1ccc2c3c([nH]c2c1)[C@H]1C[C@H]2[C@H](C[C@@H](O)[C@H](OC)[C@H]2CO)CN1CC3 the Inhibition was -1.49%. C1COCCN1.O=C(O)C(C=C(Cl)Cl)N1CCOCC1 (centres undefined) showed an Inhibition of -1.54%. OC1(Cc2ccccc2)CCNCC1 showed an Inhibition of 6.88%. C/C(=N\O)C1CC(CC(=O)O)C1(C)C (centres undefined) showed an Inhibition of 4.91%. For Clc1nc(NCCc2ccccc2)c2c[nH]nc2n1, the Inhibition was 0.9%. For CC(NC(=O)c1ccc(Cl)c(Cl)c1)c1ccc(-c2ccccc2)cc1 (centres undefined), the Inhibition was 12.06%. O=C(Nc1ccc2ccccc2c1)c1cccc(F)c1 showed an Inhibition of 8.09%. O=C(/C=C/C(=O)N1CCc2ccccc2C1)N1CCc2ccccc2C1 gave an Inhibition of -3.52%. O=C(O)C1OCC2(CO1)COC(C(=O)O)OC2 (centres undefined) gave an Inhibition of 10.47%. For CC1(C)C2CCC(CN=C(N)CSS(=O)(=O)O)C1C2 (centres undefined), the Inhibition was 1.93%. For CCCCSc1cc(O)nc(N)n1, the Inhibition was 16.01%. With CCc1oc2ccccc2c1C(=O)c1cc(Br)c(O)c(Br)c1 [BENZBROMARONE] the Inhibition was 7.93%. For COc1ccc(C2OC3=Nc4cc(C)c(C)cc4NC3=C2O)cc1 (centres undefined), the Inhibition was 1.83%. For O=C1COc2cccnc2N1, the Inhibition was 0.48%. Nc1nc(SCc2ccccc2)sc1C(=O)N1CCCCC1 was tested, and the Inhibition was 3.88%. In the case of CS(=O)(=O)Oc1ccc(Br)c2cccnc12, the Inhibition is reported as 3.51%. Compound O=c1[nH]c2c(cnn2-c2ccc(Cl)cc2)c(=O)n1-c1cccc(Cl)c1 has an Inhibition of -10.38%. In the case of Cc1ccc(Nc2nnc(S)s2)cc1F, the Inhibition is reported as 5.51%. CCSc1nc(C)c(C)c(O)n1 showed an Inhibition of 10.67%. In the case of COc1c(O)ccc2c1CN1CCc3cc4c(cc3C1C2)OCO4 (centres undefined), the Inhibition is reported as 3.09%. In the case of Oc1ccccc1-n1c(-c2ccccc2)ccc1-c1ccccc1, the Inhibition is reported as 1.29%. CC1=Nc2ccccc2/C1=C\c1c(C)[nH]c2ccccc12 gave an Inhibition of 0.88%. Oc1ccc2ccccc2c1/N=N/c1ccc(F)cc1 showed an Inhibition of -0.77%. Work on O=P(O)(O)c1cc(-c2ccccc2)oc1-c1ccccc1 yielded an Inhibition of 13.72%. With Nc1ccn(C2OC(CCl)C(O)C2O)c(=O)n1 (centres undefined) the Inhibition was 10.09%. NC(S)=Nc1cccc(Cl)c1 showed an Inhibition of 1.81%. Cc1nc2[nH]c(=O)n(O)c(=O)c2s1 gave an Inhibition of 5.04%. N#CC1=C(Nc2ccccc2Cl)SC(c2ccccc2O)NC1=O (centres undefined) was tested, and the Inhibition was 4.44%. With Cc1nc(Nc2ccc(F)cc2)nc(Nc2ccc(F)cc2)c1[N+](=O)[O-] the Inhibition was 5.3%. c1ccc(-c2ccc(-c3nccc4ccccc34)[nH]2)cc1 was tested, and the Inhibition was 6.1%. Compound CC(=O)[C@H]1CC[C@H]2[C@@H]3CCC4=CC(=O)CC[C@]4(C)[C@@]3(F)[C@@H](O)C[C@]12C has an Inhibition of 9.76%. With COc1ccc2c(n1)Sc1nc3ccccc3nc1N2 the Inhibition was 7.15%. In the case of CCOC(=O)Nc1ccc2[nH]c(-c3cscn3)nc2c1, the Inhibition is reported as 13.31%.
